Laboratory results reported in the supplement of paper PMC8371130.
Structures can show the parent of a compound that is named as a salt.

System: HL-1
Assay: relative cell viability (CellTiter-Glo) vs DMSO control (% of DMSO control); higher = more viable cells
Summary of the method: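 Plating of HL-1 mouse atrial cardiomyocytes at 1000 cells per well in 384-well plates was done together with compounds at 40, 200, 1000 or 5000 nM in 0.01% DMSO. A day later the cells faced 48 h of 1% O2 and then 24 h of reoxygenation, or matching normoxia. Viability was measured via CellTiter-Glo luminescence and set relative to vehicle-treated control cells.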

[1] = oxygen condition: hypoxia 48 h (1% O2) + reoxygenation 24 h, 40 nM
[2] = oxygen condition: hypoxia 48 h (1% O2) + reoxygenation 24 h, 200 nM
[3] = oxygen condition: hypoxia 48 h (1% O2) + reoxygenation 24 h, 1000 nM
[4] = oxygen condition: hypoxia 48 h (1% O2) + reoxygenation 24 h, 5000 nM
[5] = oxygen condition: normoxia 72 h, 40 nM
[6] = oxygen condition: normoxia 72 h, 200 nM
[7] = oxygen condition: normoxia 72 h, 1000 nM
[8] = oxygen condition: normoxia 72 h, 5000 nM

Structure (SMILES)	relative cell viability [1]	relative cell viability [2]	relative cell viability [3]	relative cell viability [4]	relative cell viability [5]	relative cell viability [6]	relative cell viability [7]	relative cell viability [8]
CC[C@H](C)C(=O)O[C@H]1CCC=C2C=C[C@H](C)[C@H](CC[C@@H]3C[C@@H](O)CC(=O)O3)[C@H]21 [Mevastatin]	112	101	99.3	113	101	105	106	119
N=C(N)NC(=O)c1nc(Cl)c(N)nc1N [Amiloride hydrochloride dihydrate]	101	106	107	118	101	102	106	111
Cc1cccc(CN2CCN(C(c3ccccc3)c3ccc(Cl)cc3)CC2)c1 (configuration not stated) [Meclizine 2HCl]	101	108	98.5	107	101	109	111	103
CC[C@@H]1C(=O)OC[C@@H]1Cc1cncn1C [Pilocarpine HCl]	104	111	105	110	115	104	106	119
CCOC(=O)[C@H](CCc1ccccc1)N[C@H]1CS[C@H](c2cccs2)CN(CC(=O)O)C1=O [Temocapril HCl]	102	102	104	112	104	77.1	102	110
O=C(CCNNC(=O)c1ccncc1)NCc1ccccc1 [Nialamide]	107	109	108	113	96.2	105	104	138
CCCCc1oc2ccc(NS(C)(=O)=O)cc2c1C(=O)c1ccc(OCCCN(CCCC)CCCC)cc1 [Dronedarone HCl]	99.9	99.6	102	105	99.8	110	102	95
C[C@]12C=CC(=O)N[C@@H]1CC[C@@H]1[C@@H]2CC[C@]2(C)[C@@H](C(=O)Nc3cc(C(F)(F)F)ccc3C(F)(F)F)CC[C@@H]12 [Dutasteride]	104	106	109	108	105	106	113	99.6
CNC[C@H](O)c1ccc(O)c(O)c1 [Epinephrine bitartrate]	99.2	98.8	97.2	6.86	101	102	98.4	3.42
NC(=O)c1cccnc1 [Nicotinamide]	95.4	97.2	98.5	104	96.7	103	95.5	102
COc1ccc(CN(CCN(C)C)c2ccccn2)cc1 [Pyrilamine Maleate]	102	99.1	101	112	99.5	106	99.9	124
CC(C[N+](C)(C)C)OC(N)=O (configuration not stated) [Bethanechol chloride]	96.1	99.6	107	86.9	104	104	98.4	111
C[C@]12CC[C@H](O)CC1=CC[C@@H]1[C@@H]2CC[C@]2(C)C(c3cccnc3)=CC[C@@H]12 [Abiraterone]	74.6	72.2	86.7	116	61.2	67.9	78.7	112
Cc1ncc(C[n+]2csc(CCO)c2C)c(N)n1 [Thiamine HCl]	101	107	102	112	99.4	104	106	117
O=c1[nH]c(=O)n([C@H]2C[C@H](O)[C@@H](CO)O2)cc1F [Floxuridine]	49.5	40.7	31.4	17.4	46.1	41.5	28.6	16.3
N=C(N)NCCN1CCCCCCC1 [Guanethidine Sulfate]	101	101	96.2	113	103	107	103	116
CN(CCOc1ccc(CC2SC(=O)NC2=O)cc1)c1ccccn1 (configuration not stated) [Rosiglitazone HCl]	107	93.8	101	109	100	93.8	104	107
N=C(N)N/N=C/c1c(Cl)cccc1Cl [Guanabenz acetate]	96.3	113	105	99.1	101	99.6	98.7	98.9
C[C@@](Cc1ccc(O)c(O)c1)(NN)C(=O)O [Carbidopa]	101	100	101	106	96.4	96.4	102	110
CC(=O)O[C@H]1C[C@@H]2CC[C@@H]3[C@H](CC[C@@]4(C)[C@H]3C[C@H]([N+]3(C)CCCCC3)[C@@H]4OC(C)=O)[C@@]2(C)C[C@@H]1N1CCCCC1 [Vecuronium Bromide]	112	118	114	119	112	115	122	124
CNCC[C@H](Oc1cccc2ccccc12)c1cccs1 [Duloxetine HCl]	92	96	99.8	92.8	89.9	94.3	106	104
CCOC(=O)[C@H](CCc1ccccc1)N[C@H]1CCc2ccccc2N(CC(=O)O)C1=O [Benazepril hydrochloride]	102	102	103	109	101	109	108	109

Structure (SMILES)	relative cell viability [1]	relative cell viability [2]	relative cell viability [3]	relative cell viability [4]	relative cell viability [5]	relative cell viability [6]	relative cell viability [7]	relative cell viability [8]
COc1ccccc1OCC(O)CN1CCN(CC(=O)Nc2c(C)cccc2C)CC1 (configuration not stated) [Ranolazine dihydrochloride]	88.7	89.7	86.8	108	98.5	97.1	98.8	110
CC/C(=C(\c1ccccc1)c1ccc(OCCN(C)C)cc1)c1ccccc1 [Tamoxifen Citrate]	103	99.9	98.6	108	95.9	107	105	103
CN(C)CCc1c[nH]c2ccc(Cn3cncn3)cc12 [Rizatriptan Benzoate]	103	108	110	107	109	104	110	113
O=C(O)[C@H](CC(=O)N1C[C@H]2CCCC[C@H]2C1)Cc1ccccc1 [Mitiglinide calcium]	108	101	99.7	108	101	102	104	110
CN(C)CCCN1c2ccccc2Sc2ccc(C(F)(F)F)cc21 [Triflupromazine HCl]	98.8	105	102	106	102	99.3	101	106
CCN(CC)CCOC(=O)c1ccc(N)cc1 [Procaine]	100	102	109	108	105	104	105	110
Cc1cc(C#N)cc(C)c1Oc1nc(Nc2ccc(C#N)cc2)nc(N)c1Br [Etravirine]	106	103	109	111	108	111	115	110
CN(c1nccc(=O)[nH]1)C1CCN(c2nc3ccccc3n2Cc2ccc(F)cc2)CC1 [Mizolastine]	97.1	98.1	101	108	97.3	94.6	101	107
O=C1NC(=O)C(c2ccccc2)(c2ccccc2)N1 [Phenytoin]	98.3	97.9	98.1	103	95.4	61.2	93.3	99.4
O=C(O)Cc1ccccc1Nc1c(Cl)cccc1Cl [Diclofenac]	97.6	112	103	109	100	105	105	109
CCC1(c2ccccc2)C(=O)NCNC1=O [Primidone]	101	105	110	95.7	104	103	98.6	106
O=P(O)(O)C(O)(Cc1cccnc1)P(=O)(O)O [Risedronate sodium]	103	112	107	122	111	107	121	116
CC1(C)S[C@@H]2[C@H](NC(=O)[C@H](NC(=O)N3CCNC3=O)c3ccccc3)C(=O)N2[C@H]1C(=O)O [Azlocillin sodium salt]	102	102	106	110	101	104	112	116
NCCS [Cysteamine HCl]	101	108	109	106	102	102	106	111
CCCCC1C(=O)N(c2ccccc2)N(c2ccccc2)C1=O [Phenylbutazone]	100	104	93.3	110	102	112	43.1	112
CCOC(=O)OC(C)OC1=C(C(=O)Nc2ccccn2)N(C)S(=O)(=O)c2ccccc21 (configuration not stated) [Ampiroxicam]	110	102	104	121	101	101	102	120
COc1nc(N)nc2c1ncn2[C@@H]1O[C@H](CO)[C@@H](O)[C@@H]1O [Nelarabine]	113	114	112	112	111	112	108	111
CCOc1cc(N)c(Cl)cc1C(=O)NCC1CN(Cc2ccc(F)cc2)CCO1 (configuration not stated) [Mosapride citrate]	105	106	104	104	104	109	103	109
CCCc1nc(C(C)(C)O)c(C(=O)OCc2oc(=O)oc2C)n1Cc1ccc(-c2ccccc2-c2nnn[nH]2)cc1 [Olmesartan medoxomil]	93.8	99.2	94.7	105	97	98.2	96.7	95.7
COC(=O)[C@H]1[C@H]2C[C@@H]3c4[nH]c5cc(OC)ccc5c4CCN3C[C@H]2C[C@@H](OC(=O)c2cc(OC)c(OC)c(OC)c2)[C@@H]1OC [Reserpine]	112	106	107	110	102	103	103	113
CC(=O)Oc1ccccc1C(=O)O [Aspirin]	94	101	90.7	110	95.4	105	93.6	122
O=C1c2ccccc2C(=O)C1c1ccccc1 [Phenindione]	97	105	95.1	113	108	107	102	108
